Platelet DG rel: platelet dense granule release activity. AID 1663. human platelet-rich plasma, SFLLRN dense granule ATP release, luminescence. inhibition, %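 (compounds screened at 7.5 µM in platelet-rich plasma)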. 0.22% of 300,000 active;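 active = mean replicate score, as percent of positive control, at or above 50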
SENP8 block-1: blocks human SENP8 cleavage of Nedd8 substrate | 0.64% of 360,000 active | inhibition, % at 20 µM | Q96LD8 | recombinant SENP8, Nedd8 substrate fluorescence; in the data active = inhibition mostly above about 40%, no sharp cut-off; inactive = mostly below about 27%
Target sequence (Q96LD8 whole entry, looked up): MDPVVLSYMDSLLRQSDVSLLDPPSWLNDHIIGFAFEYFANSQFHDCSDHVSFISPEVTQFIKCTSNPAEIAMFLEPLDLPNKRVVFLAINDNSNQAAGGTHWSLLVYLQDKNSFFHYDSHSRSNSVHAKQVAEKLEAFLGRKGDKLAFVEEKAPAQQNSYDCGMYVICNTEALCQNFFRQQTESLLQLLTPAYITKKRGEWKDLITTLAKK
SENP7 inh: inhibitors of human SENP7 protease. 1.5% of 330,000 active. recombinant SENP7, Z-RLRGG-aminoluciferin luminescence, 40 min. Q9BQF6. inhibition, % at 5 µM;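 active = inhibition above about 50% at the single test dose, limit read from the data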;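 also: plate controls were DMSO with enzyme for no effect and no enzyme buffer wells for full effect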
SENP8 block-2: blocks the human protease SENP8. Q96LD8. purified SENP8, Z-RLRGG-aminoluciferin cleavage, luminescence. inhibition, % at 10 µM. 1.2% of 330,000 active; in the data active = inhibition above about 50%
SENP6 block: SENP6 protease inhibition | Recombinant SENP6 catalytic domain, aminoluciferin luminescence | inhibition, % at 10 µM | Q9GZR1 | 1.8% of 330,000 active;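 active = inhibition above about 50% at the single tested dose, limit read from the data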;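 also: plate controls were DMSO wells with enzyme for no effect and DMSO wells lacking enzyme for full effect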
SENP8 conf: human SENP8 inhibition, confirmed. shares compounds with SENP7 inh. Recombinant SENP8, Z-RLRGG-aminoluciferin luminescence, 60 min. inhibition, % at 12.5 µM. 40% of 6,200 active;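 active = mean inhibition across replicates above about 50%, limit read from the data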
SENP6 confirm: human SENP6 inhibition, confirmed. inhibition, % at 12.5 µM. shares compounds with SENP7 inh. recombinant SENP6, Z-RLRGG-aminoluciferin luminescence. AID 488915. 58% of 6,200 active
SENP7 confirm: human SENP7 inhibition, confirmed | shares compounds with SENP7 inh | recombinant SENP7, Z-RLRGG-aminoluciferin luminescence, 40 min | inhibition, % at 12.5 µM | 69% of 6,200 active | AID 488917
Casp3 select: selectivity test for SENP inhibitors: human caspase-3 inhibition. 60% of 6,200 active. shares compounds with SENP7 inh. AID 488918. purified caspase-3, Z-DEVD-aminoluciferin luminescence, 60 min. inhibition, % at 12.5 µM;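 active = mean inhibition above about 50%, limit read from the data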;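 also: plate controls were enzyme with DMSO for no effect and wells without caspase-3 for full effect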
Target sequence (P42574 28-227 limits assumed): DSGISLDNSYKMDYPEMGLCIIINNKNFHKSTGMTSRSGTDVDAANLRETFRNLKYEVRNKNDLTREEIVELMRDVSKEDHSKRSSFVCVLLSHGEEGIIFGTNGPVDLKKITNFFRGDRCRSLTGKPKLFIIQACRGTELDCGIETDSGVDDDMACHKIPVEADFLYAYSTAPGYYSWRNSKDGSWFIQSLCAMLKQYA
SENP luc ctr: luminescence interference (SENP counter-screen); shares compounds with SENP7 inh; Pre-incubated SENP8/Z-RLRGG-aminoluciferin, luciferase luminescence interference; inhibition, % at 12.5 µM; 39% of 6,200 active;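 active = mean inhibition above about 50% when retested at one dose, limit read from the data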;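 also: plate controls were DMSO wells with completed reaction for no effect and substrate without enzyme for full effect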
Numbers without * were called inactive; i = inactive; x = no result shown. A selection: hits, their analogues and other compounds. The true share with any hit is near 2.4%.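 The calls were made as follows, unless noted: active = mean inhibition above about 50% in the one-dose retest (limit read from the data); inactive = the rest.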

SMILES | Platelet DG rel | SENP8 block-1 | SENP7 inh | SENP8 block-2 | SENP6 block | SENP8 conf | SENP6 confirm | SENP7 confirm | Casp3 select | SENP luc ctr
COc1ccc(-c2nc3ccccc3c(=O)o2)cc1 | 7 | 9 | 90* | 19 | 81* | 63* | 44 | 75* | 54* | 34
CC1CCN(S(=O)(=O)c2ccc(NN=C(C#N)C#N)cc2)CC1 | x | x | -6 | -10 | -12 | x | x | x | x | x
CC(Cc1ccccc1Sc1ccc(O)cc1)N(C)C (stereo not given) | -7 | 26 | 7 | 0 | -9 | x | x | x | x | x
O=S1(=O)NCC2(CC2)CN1Cc1ccccc1 | x | 14 | x | x | x | x | x | x | x | x
O=C(c1cc2c(s1)-c1ccccc1OC2)N1CCC2(CC1)OCCO2 | 19 | -277 | 84* | 70* | 84* | 75* | 75* | 94* | 84* | 80*
CN1CCN(c2ccc([N+](=O)[O-])c3no[n+]([O-])c23)CC1 | 6 | 69* | x | x | x | x | x | x | x | x
CC(C)CCNC(=O)c1c(N)n(Cc2ccc3c(c2)OCO3)c2nc3ccccc3nc12 | 6 | -257 | 58* | 82* | 72* | -10 | 5 | -4 | 5 | -9
NNCc1cccc(O)c1 | 24 | 7 | 56* | 72* | 81* | 18 | 20 | 55* | 52* | 73*
CC(C)[C@@]1(NC(=O)[C@@H]2C[C@@H]3c4cccc5[nH]cc(c45)C[C@H]3N(C)C2)O[C@@]2(O)[C@@H]3CCCN3C(=O)[C@H](Cc3ccccc3)N2C1=O | 0 | -85 | 7 | 12 | 5 | x | x | x | x | x
O=P1(NCCCl)OCCCN1CCCl (stereo not given) | x | 16 | -2 | -3 | -20 | x | x | x | x | x
CC(C)OC(=O)c1c(N)n(CC2CCCO2)c2nc3ccccc3nc12 (stereo not given) | -8 | i | 39 | 39 | 51* | 6 | 3 | 0 | -2 | -1
O=C(NC1CCCCC1)N1Cc2ccccc2-n2nncc2C1 | x | 10 | x | x | x | x | x | x | x | x
Nc1c(C(=O)OC2CCCCC2)c2nc3ccccc3nc2n1CC1CCCO1 (stereo not given) | -6 | -281 | 7 | 5 | 17 | x | x | x | x | x
COc1ccc2c(c1)CC1(CN2C)C(=O)NC(=O)N(CCc2ccccc2)C1=O (stereo not given) | -2 | 10 | 8 | -6 | -11 | x | x | x | x | x
COC(=O)[C@@H]1N=C(c2ccc(OC)cc2)O[C@]12C(=O)N(Cc1ccccc1)c1ccccc12 | x | 5 | x | x | x | x | x | x | x | x
COc1ccc(Cn2c(N)c(C(=O)NCc3ccco3)c3nc4ccccc4nc32)cc1OC | x | -493 | 38 | 52* | 74* | 6 | 11 | 11 | 4 | 1
OCCNc1c2c(nc3ccccc13)CCCC2 | 3 | 29 | -1 | -9 | 0 | x | x | x | x | x
CC(C)C[C@H]1C(=O)N2CCCC2[C@]2(O)O[C@](NC(=O)[C@@H]3C=C4c5cccc6[nH]cc(c56)CC4N(C)C3)(C(C)C)C(=O)N12 (stereo not given in full) | 1 | -389 | 33 | 42 | 54* | 17 | 30 | 10 | 6 | -2
Cc1cccc(N/N=C/c2c(O)[nH]c(=S)[nH]c2=O)c1 | 11 | 20 | 1 | 84* | 35 | 94* | 94* | 101* | 96* | 58*
NCCCN1CCN(c2ccccc2)CC1 | 0 | 24 | -5 | -1 | -10 | x | x | x | x | x
O=C1CC=C2C3CC4N(CCC45c4cc(O)c(O)cc4N1C25)CC3=CCBr (stereo not given) | x | 59* | x | x | x | x | x | x | x | x
COc1cc2c(cc1OC)-c1c(OC)c(OC)cc3c1C(C2)N(C)CC3 (stereo not given) | 1 | -136 | 55* | 58* | 82* | -2 | 73* | 30 | 24 | -3
CCCC(=O)Nc1ccc(N2CCN(CC)CC2)c(Cl)c1 | 2 | 14 | -3 | 3 | -28 | x | x | x | x | x
COc1cc(C(c2c(C)[nH]n(-c3ccccc3)c2=O)c2c(C)[nH]n(-c3ccccc3)c2=O)cc(OC)c1OC | -7 | 80* | 64* | 31 | 59* | 21 | 48 | 18 | -2 | -3
Nc1ccccc1C(=O)OCCc1ccccc1 | x | -387 | 75* | 73* | 76* | 69* | 75* | 92* | 60* | 67*
SMILES | Platelet DG rel | SENP8 block-1 | SENP7 inh | SENP8 block-2 | SENP6 block | SENP8 conf | SENP6 confirm | SENP7 confirm | Casp3 select | SENP luc ctr
CC(C)CNC(=O)c1c(N)n(Cc2ccc3c(c2)OCO3)c2nc3ccccc3nc12 | -2 | -323 | 73* | 91* | 91* | 13 | 21 | 19 | 10 | 3
C[C@]12CCC3C(C(=O)C[C@H]4C[C@@H](O)CC[C@]34C)C1CCC2=O (stereo not given in full) | x | 6 | -3 | 7 | -1 | x | x | x | x | x
CCCC1(CC(C)CC)C(=O)NC(=O)NC1=O (stereo not given) | x | 9 | x | x | x | x | x | x | x | x
CCCCNC(=O)c1c(N)n(Cc2ccc3c(c2)OCO3)c2nc3ccccc3nc12 | 1 | -270 | 62* | 89* | 94* | -7 | 3 | -2 | 5 | 3
COC(=O)C1=C(C(=O)OC)SC2(S1)C(C(=O)OC)=C(C(=O)OC)Sc1c2ssc1=O | x | 43* | x | x | x | x | x | x | x | x
N/C(=N\[N+](=O)[O-])N/N=C/c1ccc(O)cc1 | 31 | 13 | 79* | 67* | 92* | 78* | 75* | 91* | 92* | 81*
CC(C)CCOC(=O)c1c(N)n(CC2CCCO2)c2nc3ccccc3nc12 (stereo not given) | -1 | i | 9 | -1 | 7 | x | x | x | x | x
CN1CCN(c2ccc(S(C)(=O)=O)cc2[N+](=O)[O-])CC1 | -9 | -2 | 6 | -2 | 8 | x | x | x | x | x
O=C(c1ccc2nc(-c3ccco3)c(-c3ccco3)nc2c1)N1CCC2(CC1)OCCO2 | x | -171 | 25 | 24 | 82* | 14 | 18 | 0 | 0 | -3
CC12Nc3ccccc3C(=O)N1Cc1cnnn1-c1ccccc12 (stereo not given) | x | -393 | x | x | x | x | x | x | x | x
Nc1c(C(=O)NC2CCCC2)c2nc3ccccc3nc2n1CC1CCCO1 (stereo not given) | -1 | i | 90* | 93* | 92* | x | x | x | x | x
C[C@]12CCC3C(CC[C@H]4C[C@H](O)CC[C@]34C)C1C[C@H](O)[C@H]2O (stereo not given in full) | x | 4 | x | x | x | x | x | x | x | x
CC(C)OCCCNC(=O)c1c(N)n(CC2CCCO2)c2nc3ccccc3nc12 (stereo not given) | 1 | -266 | 66* | 92* | 94* | -20 | 12 | 4 | -8 | -15
CCCNC(=O)c1c(N)n(Cc2ccc3c(c2)OCO3)c2nc3ccccc3nc12 | 1 | -273 | 19 | 53* | 54* | -21 | -8 | 4 | -2 | -2
